Assay outcomes from PubChem.
ELG1 genotox – genotoxicity induction in ELG1-luciferase HEK293T cells. HEK293T ELG1-luciferase reporter, luminescence, 16 h. Potency, µM (top dose mostly 46 µM), for the others: at the highest dose activity change, positive = activation, actives largely listed as activators. 1.3% of 330,000 active; note: % of control where 0% means no effect; nearly all actives have a fitted effect of over 60% in size
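DMSO vehicle served as control against compound-treated ELG1-luciferase HEK293T cells; exposure lasted 16 hr at 37 °C and 5% CO2, followed by ONE-Glo luminescence detection after 30 min.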
p53 reactivator – mutant p53 re-activation in reporter cells; H1299 p53-A138V BP100-luciferase reporter, luminescence, 24 h; Potency, µM (series often up to 92.2 µM), without a hit: at the highest dose activity change, positive = activation, actives largely listed as activators; 0.063% of 320,000 active; AID 504706; note: % of control where 0% means no effect; nearly all actives have a fitted effect of over 45% in size
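p53-null H1299 cells stably carrying temperature-sensitive p53-A138V and a BP100-luciferase reporter were pinned with compounds (4-point, 1:5 series) and held 24 hrs at 37 deg C. Luminescence was read 10 min after detection reagent.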
NPC1 promoter act – activators of NPC1 promoter | Huh7 NPC1 promoter luciferase reporter, 24 h | Potency, µM (titrated, usually from 9.22 µM), inactives show at the highest dose activation, hits mostly activators | 2.4% of 320,000 active | AID 485313; note: % of control where 0% means no effect; nearly all actives have a fitted effect of over 60% in size
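Huh7 reporter cells (NPC1 promoter driving luciferase) are dosed with compound for 24 h at 37 °C, 5% CO2; luciferase detection reagent is then added and luminescence measured after 10 min at ambient temperature.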
SMN2 splice enh – SMN2 splice variant enhancement | HEK293 SMN2-luciferase splicing reporter, luminescence, 30-36 h | Potency, µM (doses to about 46.1 µM), inactives show top-dose activity change, positive = activation, most hits filed as activators | 2.8% of 210,000 active | AID 1458; note: % of control where 0% means no effect; nearly all actives have a fitted effect of over 55% in size
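HEK293 cells carry an SMN2 minigene-luciferase reporter in which exon 7 inclusion puts luciferase in frame. Cells were seeded at 2000 cells/well, attached for 10-12 hours, then exposed to compounds for 30-36 hours at 37C before ONE-Glo luminescence.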
FLuc modulator – firefly luciferase modulation, counter-screen for miR-21 project; P08659; 6.9% of 360,000 active; purified FLuc, Km substrates, luminescence inhibition; Potency, µM (series often up to 57.5 µM), without a hit: top-dose activity change, negative = inhibition, most hits filed as inhibitors;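 note: plate controls were vehicle for no effect and reference inhibitor for full effect; nearly all actives have a fitted effect of over 55% in size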
Target sequence (P08659 whole entry, looked up): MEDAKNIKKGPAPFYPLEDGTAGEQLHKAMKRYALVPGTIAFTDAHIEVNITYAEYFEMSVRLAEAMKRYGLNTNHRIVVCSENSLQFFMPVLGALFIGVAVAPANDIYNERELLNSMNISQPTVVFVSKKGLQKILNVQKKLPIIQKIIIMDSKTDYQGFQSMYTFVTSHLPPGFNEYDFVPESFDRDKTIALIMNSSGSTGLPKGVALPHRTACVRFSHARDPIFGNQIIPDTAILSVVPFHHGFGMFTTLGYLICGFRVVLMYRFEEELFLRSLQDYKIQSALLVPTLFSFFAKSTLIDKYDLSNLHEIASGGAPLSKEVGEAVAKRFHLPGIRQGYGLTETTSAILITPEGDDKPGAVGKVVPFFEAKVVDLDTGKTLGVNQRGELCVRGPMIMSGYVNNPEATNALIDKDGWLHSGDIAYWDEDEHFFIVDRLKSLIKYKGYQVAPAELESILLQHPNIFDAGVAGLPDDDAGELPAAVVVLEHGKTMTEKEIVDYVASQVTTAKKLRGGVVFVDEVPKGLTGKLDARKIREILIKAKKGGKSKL
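Purified P. pyralis luciferase (10nM final) with 10uM D-luciferin and 10uM ATP (Km levels) in 50mM Tris acetate pH 7.5, 10mM Mg acetate, 0.01% Tween-20, 0.05% BSA; qHTS 6-point titration, ~60 µM downward; luminescence read.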
Rab9 promoter act – activates the Rab9 promoter | 2.8% of 320,000 active | Potency, µM (doses to about 9.22 µM), inactives show at the top dose activation, negative = inhibition, hits mostly activators | Huh7 Rab9 promoter-luciferase reporter, luminescence, 24 h; note: % of control where 0% means no effect; nearly all actives have a fitted effect of over 60% in size
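Cell-based reporter: Huh7 stable for Rab9 promoter-driven luciferase, plated in reduced-serum medium with 10% FBS at 1500 cells/well, compound-treated 24 h at 37 °C, luminescence read after 10 min reagent.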
* = called active by the depositor; u = inconclusive; x = not tested or not shown; [ ] = remark or other dose. Shown are actives, neighbours in structure and some others; about 7.4% of the full set was active somewhere. Calls come from the whole dose curve; as a rule, active = well fitted curve in the direction sought with a large enough effect; inconclusive = small, poorly fitted or top-dose-only effect, or another doubt; inactive = no such curve, though single readings can be large; an effect the other way counts as inactive or inconclusive. Potency is the fitted concentration of half-maximal effect.

SMILES	ELG1 genotox	p53 reactivator	NPC1 promoter act	SMN2 splice enh	FLuc modulator	Rab9 promoter act
O=C(c1cnccn1)N1CCC2(CCCN(c3ccc(-c4ccccc4)cc3)C2)CC1	x	x	x	3.98µM*	x	x
COc1cccc2c1OCC/C2=N\NC(=O)COc1ccc(C)cc1	6.9%	29.9%	-0.8%	30.1%	15.1µM*	1.4%
O=C(Nc1ccc(F)cc1)C1CCCO1 (centres undefined)	0.1%	-0.4%	-3.7%	0.0%	-10.7%	-14.6%
O=C(COc1ccccc1)Nc1nnc(S(=O)(=O)N2CCCC2)s1	-0.5%	2.3%	-4.7%	x	2.1%	-12.0%
CCCNC(=O)CCSc1nc(-c2ccc3c(c2)OCO3)cc(C(F)(F)F)n1	x	x	x	-3.4%	-0.3%	x
Cc1ccc(S(=O)(=O)N(C)c2ccccc2C(=O)Nc2ccc3c(c2)OCCO3)cc1	-0.3%	0.3%	0.5%	x	-14.8%	1.1%
CCOc1ccc(OCCOCCn2c(-c3ccc(Cl)cc3)nc3ccccc3c2=O)cc1	x	x	x	-5.1%	-9.8%	x
Cc1cccc(C)c1N1CCN(CCn2c(=S)[nH]c3ccccc3c2=O)CC1	0.2%	5.6%	0.3%	x	1.2%	-6.0%
O=C(Nc1ccsn1)c1ccc(Cl)cc1Cl	u	5.5%	3.16µM*	x	u	u
Cc1ccc(C(C)C)c(OCC#CCN2CCOCC2)c1	-1.8%	-0.2%	-3.1%	x	2.0%	0.0%
Cc1cccc(C)c1NC(=O)[C@H](C)N	x	x	x	-0.1%[20.6 µM]	x	x
CCN1CCN(Cc2ccc(NC(=O)c3cc(NC(=O)c4ccno4)cc(OC)c3)cc2C(F)(F)F)CC1	-3.2%	-3.2%	-2.7%	x	-2.6%	-6.4%
CC1CCc2c(sc(/N=C/c3ccco3)c2C(N)=O)C1 (centres undefined)	u	14.2%	u	x	5.36µM*	28.1%
N/C(=N\OC(=O)c1ccc(=O)n(Cc2ccccc2)c1)c1ccccn1	14.3%	0.2%	0.2%	-4.5%	u	2.9%
COCC(=O)Nc1c(C(=O)Nc2ccc3c(c2)OCCO3)oc2ccccc12	3.0%	u	1.41µM*	7.94µM*	x	1.12µM*
Cc1cc(C(=O)N/N=C/c2c(C)nn(-c3ccccc3)c2Cl)n[nH]1	u	2.6%	28.9%	x	7.57µM*	u
COc1ccc(NC2CCCN(C(=O)CN3C(=O)c4ccccc4C3=O)C2)cc1OC (centres undefined)	-4.0%	6.2%	-2.7%	x	0.5%	1.0%
Cc1cc(C(=O)Nc2ccc3c(c2)OCCO3)co1	u	-1.5%	3.16µM*	x	3.38µM*	4.47µM*
Cc1cccc(Cc2nnc(CCC(=O)N(C)CCc3ccccc3)o2)c1	18.3µM*	-42.4%	3.55µM*	x	7.57µM*	3.98µM*
c1ccc(NC2=NCCCCS2)cc1	-1.9%	11.9%	0.6%	1.5%	0.8%	-6.6%
COc1ccccc1/C=C/C=N/n1c(-c2ccc(C)cc2)n[nH]c1=S	-1.3%	1.2%	-0.3%	-13.8%	u	-4.0%
COCc1nnc(NC(=O)C2CC(=O)N(C3CCCC3)C2)s1 (centres undefined)	-3.9%	8.0%	-3.1%	x	0.5%	-1.6%
O=C(Nc1nc2ccsc2c(=O)s1)c1ccc(F)cc1Cl	9.2µM*	20.2%	0.708µM*	x	0.536µM*	0.562µM*
O=C(CCCC(=O)c1ccc(O)cc1)c1ccc(O)cc1	4.61µM*	u	3.55µM*	x	2.39µM*	u
Cc1oc(C(=O)O)cc1COc1ccc2c3c(c(=O)oc2c1C)CCC3	u	2.0%	19.1%	u	26.9µM*	u
SMILES	ELG1 genotox	p53 reactivator	NPC1 promoter act	SMN2 splice enh	FLuc modulator	Rab9 promoter act
Cc1ccccc1NS(=O)(=O)c1ccc2c3c(cccc13)C(=O)N2C	20.6µM*	-13.6%	-5.1%	x	1.5%	0.0%
Cc1cccc(Nc2c([N+](=O)[O-])c(=O)n(C)c3ccccc23)c1	1.0%	-5.8%	-0.8%	-10.7%[1.84 µM]	21.3µM*	-4.3%
Clc1ccc(-c2cn3cccnc3n2)cc1	16.4µM*	u	26.9%	-5.0%	10.7µM*	u
COc1cccc(C2C=C(c3ccc(C)cc3)Nc3c(C(=O)Nc4ccc(F)cc4)cnn32)c1OC (centres undefined)	x	x	x	x	-3.7%	x
Cc1ccc(CSC(N)=Nc2ccccc2)cc1C	x	x	x	-12.9%[9.22 µM]	x	x
c1ccc(Cc2nnc(-c3ccccc3)o2)cc1	3.26µM*	8.7%	u	u	23.9µM*	u
CCc1ccc(C(=O)c2oc3nc(C)cc(C)c3c2N)cc1	6.0%	-2.0%	2.6%	-4.6%	15.1µM*	24.2%
O=C(O)c1ccc(N/N=C/c2cc3c(cc2[N+](=O)[O-])OCO3)cc1	-20.0%	5.0%	-2.1%	-25.8%	u	5.9%
Cc1cc(-c2nnc(CCC(=O)N(C)CCc3ccccc3)o2)no1	u	6.0%	-3.0%	x	u	9.0%
CC1CCN(c2ccc(-c3cccc(NS(=O)(=O)c4ccc(F)cc4F)c3)nn2)CC1	x	x	x	x	1.69µM*	x
O=C(O)CC[P+](c1ccccc1)(c1ccccc1)c1ccccc1	x	x	x	-20.9%[9.22 µM]	x	x
O=c1cc[nH]c(=S)[nH]1	x	x	x	-6.9%	x	x
Cc1cc(NC(=O)Nc2ccc(Cl)cc2)no1	11.9%	x	27.1%	x	u	27.1%
CC1CCN(C(=O)c2ccc(NC(=O)c3nsc4ccccc34)cc2)CC1	x	x	x	x	7.57µM*	x
Cc1[nH]n(-c2ccccc2)c(=O)c1/C=N/O	1.4%	-2.0%	0.3%	-20.0%	-15.7%	14.8%
NC(=O)CSc1nnc(NC(=O)c2ccc(S(=O)(=O)N3CCCCC3)cc2)s1	-1.9%	1.1%	-4.3%	x	-13.7%	0.4%
CCCCC/C=C\C/C=C\C/C=C\CCCCCCC(=O)NC(C)C(=O)O (centres undefined)	x	x	x	11.4%	x	x
Cc1ccc(-n2nc3ccc(NC(=O)c4oc5ccc(C)cc5c4C)cc3n2)cc1	x	x	x	13.8%	-13.8%	x
CC(C)/C=C1\CC/C(=C\c2cccnc2)C1=O	2.4%	-2.8%	2.6%	-34.2%	16.9µM*	1.0%
CCOC(=O)CNC(=O)CSc1nc(C)cc(C)c1C#N	6.8%	-11.1%	4.0%	-5.0%	-2.8%	-4.1%
COc1ccc(S(=O)(=O)n2ccc(-c3cnc(-c4ccccc4)s3)n2)cc1	-1.8%	7.0%	17.9%	-4.0%	-15.9%	u
Cc1cc2cc(CNC(=O)Nc3cccc(Cl)c3)ccc2n1C	23.1µM*	-0.1%	0.6%	-25.2%	-3.8%	-0.5%
S=C(NC1CCCCC1)NC1CCCCC1	x	x	x	12.9%	x	x
COc1ccccc1NC(=O)CSc1nnc(CCNC(=O)c2ccc(C)cc2)n1C	6.1%	4.1%	9.1%	x	15.1µM*	24.8%
CCOC(=O)C(C)NC(=O)c1cc2c(=O)[nH]c3ccc(C)cc3c2s1 (centres undefined)	x	x	x	5.5%	2.5%	x
